Assay results: PubChem BioAssay (NCATS)
Records with an inconclusive call do not appear. Values without a mark were called inactive. Activity calls are given as the source filed them. Calls come from the whole dose curve; as a rule, active = well fitted cell-killing curve with a large enough effect; inconclusive = small, poorly fitted or top-dose-only effect, or effect the other way; inactive = no such curve, though single readings can be large or run the other way.

Assay: Quantitative highthroughput screen to assess conditional lethalithy of SEM cells grown in RPMI1640 with dialyzed fetal bovine serum (RPMI+ds) (AID 1963884); note: nearly all actives have a fitted effect of over 35% in size
Conditions: SEM B-ALL cells, RPMI+dialyzed FBS, CellTiter-Glo viability, 48 h; series mostly up to 45.8 µM; viability: at the top concentration
Source text: Assay Provider: Jason Cantor Ph.D.
Department of Biochemistry
University of Wisconsin-Madison, Madison, WI, USA
Chemical screening studies have identified drug sensitivities across hundreds of cancer cell lines but most putative therapeutics fail to translate. Discovery and development of drug candidates in models that more accurately reflect nutrient levels in human blood is a major challenge. Here we performed high-throughput screens in conventional versus Human Plasma-Like Medium (HPLM) to identify compounds that were "missed" when screening using the artificial culture condition. Sets of conditional anticancer compounds spanned phases of clinical development and included non-oncology drugs were assessed. […] We also traced conditional phenotypes for several chemotherapeutics to availability of HPLM-specific metabolites and confirmed others for compounds whose reported targets are encoded by nonessential genes. Our findings establish generalizable strategies for exploiting conditional lethality in HPLM to reveal therapeutic candidates and mechanisms of action in cancer cells.
Described herein are the results of each viability screens against three cell lines: NOMO1 (an acute myeloid leukemia cell line); P12-Ichikawa (a T-cell acute lymphoblastic leukemia); and SEM (a B-cell ALL). Each assay was screened using 3 different cell culture media: homemade human plasma-Like medium with 10% dialyzed fetal bovine serum (HPLM+ds); RPMI1640 with 10% untreated FBS and 5mM glucose (RPMI+s); and RPMI1640 with 10% dialyzed fetal bovine serum and 5 mM glucose (RPMI+ds).
PROTOCOL TABLE (as described by Inglese J, Shamu CE and Guy RK. 2007)
SEQUENCE No. (e.g., 1, 2, 3, etc.); […] (e.g., Cells, Incubation, Reagent, etc.); VALUE and DESCRIPTION.
1; Cells; 5 uL; white, solid bottom 1536-well Greiner assay plate.
2; Compounds; 23 nL; Kalypsis pin tool (Wako USA) equipped with a 1536-well pin head to transfer to the assay plates.
3; Incubation; 48 hours; 37C incubation.
4; Reagent; 3 uL; CellTiter Glo (Promega).
5; Incubation; 5 min, room temperature
6; Detection; Luminescence, Viewlux PerkinElmer.
NOTES (numbers refer to Sequence numbers above)
1. Briefly, 5 ul of cell reagent was dispensed using a Multidrop Combi Dispenser. The NOMO1 and SEM cells were plated at 500 cells/well and the P12-Ichikawa line at 1000 cells/well.
2. After seeding the cells, 23 nL of MIPE 4.1 library compounds (in DMSO) were added to each plate using a Kalypsys 1536 Pintool dispenser. Bortezomib at final concentration of […] and DMSO were added to each plate as positive and negative controls respectively. For each screen, MIPE 4.1 compounds were added over an eleven-point concentration range […] in 3-fold dilutions.
3. Each plate was covered with a stainless steel gasketed lid to prevent evaporation and incubated for 48 hour at 37C, 95% relative humidity, and 5% CO2.
4-5. Three microliter CellTilter-GloTM luminescent substrate mix (Promega) reagent was added to the assay plate and incubated at room temperature for 5 min.
6. The luminescence signal was measured using a ViewLux (PerkinElmer) multiplate reader with a 2 second exposure time per plate. Data for each compound were normalized as percent viability such that measurements for DMSO and the empty well controls in each plate were defined as 100% and 0%, respectively.
Potency is the fitted concentration of half-maximal effect.

| SMILES | Potency | viability |
| --- | --- | --- |
| CCCC1OC2C[C@@H]3[C@H]4CCC5=CC(=O)C=C[C@]5(C)[C@H]4C(O)C[C@]3(C)[C@]2(C(=O)CO)O1 (stereo not given in full) | 0.132 µM (active) | – |
| Cc1cnc(Nc2ccc(N3CCN(C)CC3)cc2)nc1Nc1cccc(S(=O)(=O)NC(C)(C)C)c1 | 1.32 µM (active) | – |
| Nc1ccccc1NC(=O)c1ccc(CNC(=O)OCc2cccnc2)cc1 | 0.743 µM (active) | – |
| O=C(C=Cc1ccc(O)cc1)c1ccc(O)cc1O | 18.7 µM (active) | – |
| CCCS(=O)(=O)Nc1ccc(F)c(C(=O)c2c[nH]c3ncc(-c4ccc(Cl)cc4)cc23)c1F | – | 99.6% |
| CC(=O)Nc1nc(C)c(-c2ccc(Cl)c(S(=O)(=O)NCCO)c2)s1 | 1.66 µM (active) | – |
| Nc1ccccc1NC(=O)c1ccc(CNc2nccc(-c3cccnc3)n2)cc1 | 0.662 µM (active) | – |
| N=C(N)c1ccc2cc(OC(=O)c3ccc(N=C(N)N)cc3)ccc2c1 | – | 83.7% |
| COC1=C2C[C@@H](C)C[C@H](OC)[C@@H](O)[C@@H](C)C=C(C)[C@H](OC(N)=O)[C@@H](OC)C=CC=C(C)C(=O)NC(=CC1=O)C2=O | 7.43 µM (active) | – |
| Nc1ccc(S(=O)(=O)Nc2ncccn2)cc1 | – | 97.3% |
| CNC1CCC(N(Cc2cccc(-c3ccncc3)c2)C(=O)c2sc3ccccc3c2Cl)CC1 (stereo not given) | 0.833 µM (active) | – |
| CC(C)C(=O)Nc1ccc([N+](=O)[O-])c(C(F)(F)F)c1 | – | 88.6% |
| Cc1coc2c1C(=O)C(=O)c1c-2ccc2c(C)cccc12 | – | 81% |
| CO[C@@H]1[C@@H](OC(N)=O)[C@@H](O)[C@H](Oc2ccc3c(O)c(NC(=O)c4ccc(O)c(CC=C(C)C)c4)c(=O)oc3c2C)OC1(C)C | – | 112% |
| CCN1CCN(c2ccc(Nc3cc(N(C)C(=O)Nc4c(Cl)c(OC)cc(OC)c4Cl)ncn3)cc2)CC1 | 2.64 µM (active) | – |
| O=C(O)c1ccc(O)c2ncc(N3CCOCC3)cc12 | 18.7 µM (active) | – |
| CN1c2cc(O)c(N=NC(N)=O)cc2CC1S(=O)(=O)O (stereo not given) | – | 95.8% |
| COc1ccc(-c2ccc3cc(C(=O)O)ccc3c2)cc1C12CC3CC(CC(C3)C1)C2 | – | 94.2% |
| CC(=O)O[C@]1(C(C)=O)CC[C@H]2[C@@H]3C=C(C)C4=CC(=O)CC[C@]4(C)[C@@H]3CC[C@@]21C | – | 83% |
| CCN(CC)CCOc1ccc(C(=C(Cl)c2ccccc2)c2ccccc2)cc1 | – | 82.6% |

| SMILES | Potency | viability |
| --- | --- | --- |
| Cc1cc(C(=O)NOCCO)c(Nc2ccc(I)cc2F)n(C)c1=O | 0.0074 µM (active) | – |
| CCOC(=O)c1c(C)n(C)c2ccc(O)cc12 | – | 111% |
| Cc1ccc(C(=O)N(CCCN)[C@@H](c2nc3cc(Cl)ccc3c(=O)n2Cc2ccccc2)C(C)C)cc1 | 0.0013 µM (active) | – |
| Oc1ccc(-c2nc(-c3ccc(F)cc3)c(-c3ccncc3)[nH]2)cc1 | 0.372 µM (active) | – |
| Cc1ccc(-n2nc(C(C)(C)C)cc2NC(=O)Nc2ccc(OCCN3CCOCC3)c3ccccc23)cc1 | 9.35 µM (active) | – |
| COc1ccc(Nc2nccc(NCCO)n2)cc1 | – | 74.8% |
| CON(C)C(=O)N1N=C(c2cc(F)ccc2F)S[C@]1(CCCN)c1ccccc1 | – | 17.4% |
| O=C(Nc1ccccc1)Nc1ccc(-c2ccc(C(=O)[C@H]3CCC[C@H]3C(=O)O)cc2)cc1 | – | 121% |
| c1cnc2cc3c(cc2n1)C1CNCC3C1 | – | 88.5% |
| CC(=O)c1cnc2ccc(-c3cc(Cl)c(O)c(Cl)c3)nc2c1NC1CCC(CN(C)C)CC1 (stereo not given) | 0.0588 µM (active) | – |
| O=C(c1ccc(C(=O)N2CCC(N3CCCC3)CC2)c(Nc2ccccc2)c1)N1CCC(N2CCCC2)CC1 | – | 93.5% |
| N#CC(=C(O)c1ccc(Cl)cc1Cl)c1nc2cc(Cl)ccc2c(=O)[nH]1 | – | 112% |
| Cn1cnc(=N)c2[nH]cnc21 | 3.32 µM (active) | – |
| Cc1ccc(-c2ncn(-c3ccc(Nc4nccc(-c5cccc(N6CCOCC6)c5)n4)cc3)n2)cn1 | 0.148 µM (active) | – |
| COCCOc1nc(-c2ccc(Cl)c(Cl)c2)n(-c2ccc(NC(=O)CCl)cc2)n1 | – | 88.7% |
| COC(=O)C1C2CC3c4[nH]c5cc(OC)ccc5c4CCN3CC2CC(OC(=O)c2cc(OC)c(OC)c(OC)c2)C1OC (stereo not given) | – | 83.5% |
| Cc1c(CCOc2ccc(C(=O)O)cc2)c2cc(Cl)ccc2n1C(c1ccccc1)c1ccccc1 | – | 95.3% |
| CN(C)c1nc(Cc2ccc(NC(=O)c3ccc(C(F)(F)F)cc3)cc2)nc(N(C)C)c1CC(=O)O | – | 86.5% |
| CCOC(=O)O[C@]1(C(=O)OCCl)CC[C@@H]2[C@H]3CCC4=CC(=O)C=C[C@]4(C)[C@@H]3[C@@H](O)C[C@@]21C | – | 93.2% |
| COc1cc(N2CCN(C)CC2)ccc1Nc1nc(N)c(C(=O)c2c(Cl)cccc2Cl)s1 | 20.9 µM (active) | – |
